# Test system: BLK
# 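Note: kd values determined as follow-up on hits from a single-replicate KINOMEscan panel screen.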
row,Structure (SMILES),Kd
1,Cl.NC(=O)c1cccc(Nc2nccc(Nc3ccc(Oc4cccc(Cl)c4)c(Cl)c3)n2)c1 [GW659008],2.6 µM
2,COc1cc2nccc(Nc3ccc(NC(=O)c4ccc(C)cc4)c(O)c3)c2cc1OC.Cl [GW440132],0.23 µM
3,Cc1ccc(C(=O)Nc2ccc(Nc3ccnc4cc(-c5ccccn5)ccc34)cc2O)cc1.Cl [GW440146],0.063 µM

# Test system: BRAF
row,Structure (SMILES),Kd
1,CC(=O)Nc1nc2cnc(Nc3cc(NC(=O)c4cccc(CCC#N)c4)ccc3C)nc2s1,> 10 µM
2,CN(C)CCN(C)C(=O)c1cc(-c2ccncc2)c(-c2ccc(Cl)c(O)c2)o1.Cl.Cl [SB-710397],0.045 µM
3,Cc1cccc(-c2nc(-c3ccc(S(C)(=O)=O)cc3)sc2-c2ccnc(NCCc3ccccc3)c2)c1,0.081 µM
4,COC(=O)c1c(-c2ccccc2)c2cc(OC)ccc2c(=O)n1Cc1ccccc1,0.061 µM
5,Cl.O=C(Nc1cccc(-c2nn3ncccc3c2-c2ccnc(Nc3cccnc3)n2)c1)c1c(F)cccc1F [GSK312879],0.062 µM
6,COC(=O)c1c(-c2ccccc2)c2cc(C(=O)O)ccc2c(=O)n1Cc1ccccc1,0.05 µM

# Test system: BRSK1
row,Structure (SMILES),Kd
1,O=C(Nc1n[nH]c2nc(-c3nccs3)c(Br)cc12)C1CC1 [SB-742251],0.23 µM
2,Cc1ccc(NC(=O)Nc2cccc(Cl)c2)cc1-c1ccc(C(=O)Nc2ccncc2)cc1 [GSK1398468],> 10 µM
3,CCn1c(-c2ccccn2)nc2cnccc21 [SB-736398],> 10 µM
4,Cc1ccc(NC(=O)Nc2cc(C(C)(C)C)nn2-c2ccccc2)cc1 [GSK1014915],> 10 µM
5,CS(=O)(=O)c1ccc(-c2c(-c3ncn[nH]3)sc(N3CCOCC3)c2C#N)cc1,> 10 µM
6,O=C(Nc1n[nH]c2nc(-c3nccs3)c(Br)cc12)C1CCCC1 [SB-742609],0.43 µM

# Test system: BRSK2
row,Structure (SMILES),Kd
1,O=C(Nc1n[nH]c2nc(-c3nccs3)c(Br)cc12)C1CC1 [SB-742251],0.14 µM
2,COc1ccccc1CNC(=O)c1cc(C(=O)c2ccccc2C)c[nH]1 [GSK364507],> 10 µM
3,O=C(Nc1n[nH]c2nc(-c3nccs3)c(Br)cc12)C1CCCC1 [SB-742609],0.33 µM

# Test system: CAMK1G
row,Structure (SMILES),Kd
1,Cc1cccc(-c2nc(C)cc(Nc3ccncc3)n2)n1 [GSK257997],> 10 µM
2,Cc1cc(-c2ccc3c(c2)CC[C@@H](N[C@@H](C)c2ccccc2)C3)cnc1N.Cl [GW412617],> 10 µM
3,O=C(Nc1n[nH]c2cc(-c3cccc(F)c3F)ccc12)C1CC1 [SB-733894],> 10 µM
4,CN1C(=O)C(Nc2ccc(Cl)c(C(=O)O)c2)=C(c2ccc(Cl)cc2)C1=O [SB-404290],> 10 µM

# From publication PMC5540273 (PLoS ONE, 2017)
